Test results taken from PubChem BioAssay AID492956 (The Scripps Research Institute Molecular Screening Center, 2010).
The campaign covered roughly 340,000 compounds. About 3,300 (0.97%) were called active. The list comes from a sample in which actives are over-represented; it also holds similar structures and randomly drawn compounds. Unmarked numbers belong to inactive results.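 How the source made its calls: active means inhibition above the mean over all tested compounds plus 3 SD (cut at about 30% in these data); inactive means the rest.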

Biological target: Platelet-activating factor acetylhydrolase 2, cytoplasmic (Homo sapiens) (UniProt Q99487)
Assay: inhibition of cytoplasmic PAF acetylhydrolase 2 – biochemical, fluorescence polarization, human, primary screen (AID 492956);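 further: inhibitors block probe labeling of enzyme so polarization drops; 0% = enzyme with DMSO and 100% = wells lacking PAFAH2 protein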
Conditions: recombinant PAFAH2, FP-rhodamine activity probe, at 3.39 µM, stronger effect = higher value

Point of comparison: `COc1ccccc1NC(=O)COC(=O)c1ccccc1SCC(=O)N1CCCC1`, inhibition 16.2%. Against it:
- COC(=O)Nc1nc2ccc(Sc3ccccc3)cc2[nH]1 — lower, -5.35%
- Cc1c(CN2CCC(CO)(CCOc3ccccc3)CC2)[nH]c2ccc(Cl)cc12 — lower, -1.75%
- CCOc1ccccc1NS(=O)(=O)c1cc2c3c(c1)C(C)C(=O)N3CCC2 (configuration not stated) — lower, 6.38%
- CCOc1ccccc1OCC(=O)Nc1ccccc1C(=O)NC1CC1 — lower, 2.58%
- CC(=O)Oc1ccc2c(=O)oc(-c3ccc([N+](=O)[O-])cc3)nc2c1 — higher, 29.4%
- COc1nc(N=C(N)N)nc2c(C)cccc12 — lower, 6.78%
- Cc1cc(C)cc(C(=O)NC(=S)Nc2ccc3[nH]c(=O)[nH]c3c2)c1 — lower, -14%
- CC1(C)C2CC=C(/C=N/NC(=O)C3CC3)C1C2 (configuration not stated) — lower, -2.63%
- CCN(CC)CCCNC(=O)c1ccc2c(=O)n(Cc3ccc4c(c3)OCO4)c(=S)[nH]c2c1 — lower, 4.33%
- CN(C)S(=O)(=O)c1ccc(NC(=O)COC(=O)c2n[nH]c3ccccc23)cc1 — lower, -1.53%
- C=CCN(CC=C)C(=O)COC(=O)c1n[nH]c2ccccc12 — lower, 3.36%
- COc1ccc(NC(=O)COC(=O)c2n[nH]c3ccccc23)c(OC)c1 — lower, 7.22%
- O=C(COC(=O)c1ncc(Cl)c(Cl)c1Cl)NCc1ccccc1 — lower, -0.64%
- O=C(O)CC(c1ccccc1F)N1Cc2ccccc2C1=O (configuration not stated) — lower, 3.09%
- Cc1ccn2c(=O)nc(SCC(=O)NCc3ccc4c(c3)OCO4)nc2c1 — lower, -12.4%
- Nc1nc(Br)c2ccccc2c1-c1ccc(F)cc1 — lower, 0.32%
- COCCCn1c(SCC(=O)Nc2oc(C)c3c(C)n[nH]c(=O)c23)nc2sc3c(c2c1=O)CCC3 — lower, -2.08%
- CCN(CC)S(=O)(=O)c1ccc2nc(CSc3nnnn3-c3ccc(O)cc3)[nH]c2c1 — lower, -3.11%
- C(#CCN1CCOCC1)CCCN1CCOCC1 — lower, 6.41%
- Cc1cc(C(=O)OCC(=O)c2c(N)n(C)c(=O)n(C)c2=O)c(C)o1 — lower, 10.2%
- Cc1cnc(C(=O)OCC(=O)Nc2ccc(Cl)cc2Cl)cn1 — lower, -10.2%
- O=C(COC(=O)c1ccc[nH]c1=O)Nc1ccc2c(c1)OC(F)(F)O2 — lower, -3.01%
- O=C(COC(=O)CCc1c[nH]c(=O)[nH]1)Nc1ccccc1Cl — lower, 1.19%
- COc1cc(NC(=O)COC(=O)c2cc(S(=O)(=O)N3CCOCC3)ccc2F)cc(OC)c1 — lower, -0.21%
- Cc1cc(C)cc(C(=O)OCC(=O)NCCNC(=O)COC(=O)c2cc(C)cc(C)c2)c1 — lower, 3.14%
- CONc1nc2nonc2nc1NOC — lower, 5.98%
- Cc1ccc(Nc2c(F)c(F)c(F)c(F)c2C(=O)O)c(C)c1 — lower, 4.36%
- Cn1c(=O)c(C(=O)Nc2ncccn2)c(O)c2ccccc21 — lower, -2.23%
- Cc1cc(=O)n2nc(N3CCCC3C(=O)NCCCN3CC(C)CC(C)C3)sc2n1 (configuration not stated) — lower, -2.55%
- O=C(COc1ccc(Cl)cc1)Nc1ccc2c(c1)OCO2 — lower, -4.53%
- O=C(COC(=O)c1cccc(Cl)c1)Nc1ccc2[nH]c(=O)[nH]c2c1 — lower, -4.35%
- O=C(COC(=O)c1ccncc1)Nc1ccc2c(c1)OCO2 — lower, 1.78%
- Cc1cccc(C(=O)OCC(=O)Nc2sc3c(c2C#N)CCC3)c1 — lower, 3.15%
- Cn1c(=O)c2c(ncn2CC(=O)N/N=C/c2cn[nH]c2-c2ccc(F)cc2)n(C)c1=O — lower, 3.66%
- O=C(NCc1ccco1)/C(=C/c1cccc([N+](=O)[O-])c1)NC(=O)c1ccco1 — lower, -0.82%
- CN1C(=O)/C(=C/C=C2\SCCN2C)OC1=S — lower, -4.81%
- COc1ccc(NS(=O)(=O)c2cc(NC(=O)C3CCCCC3)ccc2N2CCOCC2)cc1 — lower, 0.82%
- O=C(NCCS(=O)(=O)N1CCN(c2ccccc2F)CC1)c1ccc(Br)o1 — lower, -0.55%
- CC(OC(=O)c1ccc(S(=O)(=O)N2CCOCC2)cc1)c1ccccc1 (configuration not stated) — lower, 2.29%
- COC(=O)c1ccc(S(=O)(=O)N2CCc3ccccc3C2)cc1 — lower, -2.2%
- CN1CCC(OC(=O)COc2ccc(Cl)cc2Cl)CC1 — lower, -2.95%
- CCN(C(=O)COC(=O)c1sccc1C)c1c(N)n(Cc2ccccc2)c(=O)[nH]c1=O — lower, -2.58%
- Cc1ccc(-n2ncc3c(=O)n(-c4ccc(C)c(C)c4)c(-c4ccco4)nc32)cc1 — lower, -1.39%
- CC(=O)Cn1cnc2c(cnn2-c2ccccc2)c1=O — lower, -0.98%
- O=c1cc(O)c(-c2cccc(C(F)(F)F)c2)c(Cl)[nH]1 — lower, -1.33%
- COc1ccc(S(=O)(=O)N2CCCCCC2)cc1NC(=O)Cc1ccc(OC)c(OC)c1 — lower, 14.1%
- COc1ccc(S(=O)(=O)N2CCOCC2)cc1NC(=O)CSc1cc(C)ccc1C — lower, 2.32%
- COc1ccc(S(=O)(=O)N2CCOCC2)cc1NC(=O)CSc1ncnc2ccccc12 — lower, 0.39%
- COc1ccc(S(=O)(=O)N2CCOCC2)cc1NC(=O)CSc1nnc(NC2CC2)s1 — lower, 3.17%
- COc1ccc(S(=O)(=O)N2CCOCC2)cc1NC(=O)c1ccc(OCC(C)C)c(OC)c1 — lower, 4.28%
- COc1ccc(S(=O)(=O)N2CCOCC2)cc1NC(=O)COc1ccccc1 — lower, 6.32%
- CC(=O)NC(CC(=O)Nc1nccs1)c1ccccc1 (configuration not stated) — lower, 0.3%
- Cc1cnc(C)c(N2CCN(C(=O)C3CCC(=O)N(CCc4cccc(F)c4)C3)CC2)n1 (configuration not stated) — lower, 6.98%
- O=S(=O)(O)c1cc2onnc2c2ccccc12 — higher, 18.2%
- CCOC(=O)C1=C(C)c2ccccc2OC1(C)C(=O)OCC (configuration not stated) — lower, 0.57%
- CCOC(=O)c1ccccc1OC(=O)Oc1ccccc1C(=O)OCC — lower, 2.01%
- CCOc1ccc(OCC)c(NC(=O)C(NS(=O)(=O)c2ccc3c(c2)oc(=O)n3C)C(C)C)c1 (configuration not stated) — lower, -6.23%
- O=C(NC1CCCC1)C1CC(=O)N(c2ccc(F)cc2)C1 (configuration not stated) — lower, 5.88%
- CC(=O)NS(=O)(=O)c1ccccc1 — lower, -3.11%
- CCCCn1ccnc1C(=O)c1cccc(S(=O)(=O)N2c3ccccc3CC2C)c1 (configuration not stated) — lower, 0.31%
- O=C(COC(=O)c1cccc(Cl)c1)NC(=O)NCc1ccccc1 — lower, 1.23%
- O=C(COc1ccccc1O)NC1CCCC1 — lower, 1.1%
- CCOc1ncccc1C(=O)OCC(=O)NC1CC1 — lower, 15.7%
- N#Cc1ccc(C(=O)OCC(=O)NC(=O)NC2CCCCC2)cc1 — lower, 6.68%
- O=C(COC(=O)c1cc([N+](=O)[O-])ccc1NCc1ccccc1)NC1CCCCC1 — lower, 9.35%
- CCN(C(=O)COC(=O)c1cc(NS(=O)(=O)c2ccc(Cl)c([N+](=O)[O-])c2)ccc1O)C1CCCCC1 — lower, 14.6%
- Cc1ccc(C(=O)NCC(=O)OCC(=O)NC2CCCCCCC2)cc1 — lower, -6.95%
- CC(C)NS(=O)(=O)c1ccc(OCC(=O)NC2CCCCCC2)cc1 — lower, 5.5%
- CCN(CC)S(=O)(=O)c1ccc(N2CCN(C)CC2)c(NC(=O)Nc2ccccc2F)c1 — lower, -13.1%
- COc1ccc(CN2CC[C@H]3C=CC[C@@H](C(=O)N4CCOCC4)[C@H]3C2=O)cc1OC — lower, -0.91%
- COc1cc(NC(=S)NCCSc2ccc(C)cc2)cc(OC)c1 — lower, 5.74%
- COc1ccc(C(=O)C2CCCN(C(=O)c3cnsn3)C2)c(C)c1 (configuration not stated) — lower, -5.08%
- CC(C)N(Cc1ccccc1)C(=O)COC(=O)c1ccccc1SCC(=O)N1CCCC1 — lower, -10.1%
- CS(=O)(=O)Nc1ccccc1C(=O)OCC(=O)NC1CC1 — lower, 9.45%
- O=C(COC(=O)c1cccnc1Cl)NC(=O)NC1CCCCC1 — lower, 0.86%

In the case of `Nc1ccc2nc3c(=O)[nH]c(=S)[nH]c3nc2c1`, the inhibition is reported as 58.3% (active).
With `CC(=O)Oc1ccc(-c2nc3c(C)cccc3c(=O)o2)cc1` the inhibition was 40.7% (active).
With `O=C(COC(=O)c1n[nH]c2ccccc12)NCc1ccccc1` the inhibition was 35.5% (active).
With `O=C(COC(=O)c1n[nH]c2ccccc12)Nc1ccccc1Br` the inhibition was 47.3% (active).
With `Cc1cc(C)cc(NC(=O)COC(=O)c2cc(C)oc2C)c1` the inhibition was 60.9% (active).
With `Cc1cc(C(=O)OCC(=O)Nc2ccc(F)c(F)c2)c(C)o1` the inhibition was 81.8% (active).
`Cc1cc(C(=O)OCC(=O)Nc2ccccc2Cl)c(C)o1` was tested, and the inhibition was 45.1% (active).
In the case of `O=C(COC(=O)c1ccc(F)cc1)Nc1ccc2c(c1)OCO2`, the inhibition is reported as 81% (active).
With `Cc1cccc(C(=O)OCC(=O)Nc2ccc(F)cc2)c1` the inhibition was 84% (active).
In the case of `O=C(ON=C1CCN(S(=O)(=O)c2ccccc2)CC1)c1ccc(Cl)cc1`, the inhibition is reported as 86.6% (active).
For `Cc1ccc(-c2nc3c(cnn3-c3ccccc3)c(=O)o2)cc1`, the inhibition was 59.4% (active).
With `COc1ccc(S(=O)(=O)N2CCOCC2)cc1NC(=O)Cc1coc2cc(C)ccc12` the inhibition was 39.9% (active).
For `COc1ccc(S(=O)(=O)N2CCOCC2)cc1NC(=O)CC1CC2CCC1C2` (configuration not stated), the inhibition was 70.4% (active).
With `COc1ccc(S(=O)(=O)N2CCOCC2)cc1NC(=O)Cc1c(F)cccc1Cl` the inhibition was 43.5% (active).
In the case of `CCOC(=O)c1c(C)[nH]c2c1-c1ccccc1C(=O)C2=O`, the inhibition is reported as 53.9% (active).
With `COc1ccc(NS(=O)(=O)c2ccc(O)c(C(=O)OCC(=O)NC3CCCCC3)c2)cc1` the inhibition was 41% (active).
`N#Cc1ccccc1Sc1ccccc1C(=O)OCC(=O)NC1CCCCC1` was tested, and the inhibition was 31% (active).
For `O=C(COC(=O)c1ccccc1SCC(=O)NC1CCCCC1)NC1CCCCC1`, the inhibition was 59.5% (active).
With `O=C(COC(=O)c1cccc(Cl)c1)NC1CCCCCCC1` the inhibition was 82.5% (active).
In the case of `O=C(COC(=O)c1ccccc1SCC(=O)N1CCCC1)Nc1ccccc1OC(F)F`, the inhibition is reported as 49.4% (active).
`O=C(COC(=O)c1ccccc1Cl)NC1CCCCCCC1` was tested, and the inhibition was 68.9% (active).
